FEN1 inh: inhibitors of human flap endonuclease 1 | P39748 | Recombinant FEN1 flap cleavage, fluorescence, 15 min | Potency, µM (top dose mostly 114 µM), inactives show at the highest dose activity change, negative = inhibition, usual class: inhibitors | 0.35% of 390,000 active; also: nearly all actives have a fitted effect of over 65% in size
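Steps: FEN1 (10 nM) dispensed; compound added by pin tool; 15 min at room temperature; substrate added to 50 nM final; reads at 0 min and 15 min; data normalized and fitted (four-parameter Hill).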
Tb PGK inh: T. brucei PGK inhibition | PGK/GAPDH coupled, Kinase-Glo luminescence, 60 min | Potency, µM (top dose mostly 57.5 µM), without a hit: at the highest dose activity change, negative = inhibition, usual class: inhibitors | 0.043% of 380,000 active | AID 602233; also: nearly all actives have a fitted effect of over 60% in size
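Luminescent ATP detection (Kinase-Glo Plus) follows a 60-minute room-temperature incubation, with wells lacking PGK as controls. Buffer: 100 mM TEA (pH 7.6), 5 mM MgCl2, 0.01% Tween-20. Coupling enzyme GAPDH (100 nM final) supplies unstable 1,3-BPG in-well.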
BLM inh: blocks DNA unwinding by human BLM helicase. 0.2% of 350,000 active. P54132. Potency, µM (highest dose often 56.1 µM), for inactives: top-dose activity change, negative = inhibition, actives largely listed as inhibitors. recombinant BLM DNA unwinding, fluorescence dequenching;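 also: plate controls were vehicle for no effect and no enzyme for full effect; nearly all actives have a fitted effect of over 35% in size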
APE1 inh: inhibitors of human APE1 endonuclease. P27695. recombinant APE1, TAMRA/BHQ-2 abasic DNA cleavage fluorescence. Potency, µM (titrated, usually from 65.8 µM), without a hit: at the top dose activity change, negative = inhibition, actives largely listed as inhibitors. 0.35% of 350,000 active;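 also: plate controls were vehicle for no effect and reference inhibitor for full effect; nearly all actives have a fitted effect of over 55% in size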
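Incision of a quenched TAMRA/BHQ-2 THF abasic-site duplex (50 nM) by 0.75 nM APE1, after 15 min compound preincubation, measured as fluorescence increase over three 60 s reads. Values normalized to buffer, DMSO and NSC13755 control wells.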
RECQ1 inh: RECQ1 (human) helicase inhibition; Potency, µM (doses to about 57.3 µM), for inactives: at the top dose activity, negative = inhibition, most hits filed as inhibitors; 0.54% of 240,000 active; RECQ1 DNA unwinding, red fluorescence kinetic read;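 also: plate controls were vehicle for no effect and no enzyme for full effect; nearly all actives have a fitted effect of over 30% in size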
Target sequence (P46063 whole entry, looked up): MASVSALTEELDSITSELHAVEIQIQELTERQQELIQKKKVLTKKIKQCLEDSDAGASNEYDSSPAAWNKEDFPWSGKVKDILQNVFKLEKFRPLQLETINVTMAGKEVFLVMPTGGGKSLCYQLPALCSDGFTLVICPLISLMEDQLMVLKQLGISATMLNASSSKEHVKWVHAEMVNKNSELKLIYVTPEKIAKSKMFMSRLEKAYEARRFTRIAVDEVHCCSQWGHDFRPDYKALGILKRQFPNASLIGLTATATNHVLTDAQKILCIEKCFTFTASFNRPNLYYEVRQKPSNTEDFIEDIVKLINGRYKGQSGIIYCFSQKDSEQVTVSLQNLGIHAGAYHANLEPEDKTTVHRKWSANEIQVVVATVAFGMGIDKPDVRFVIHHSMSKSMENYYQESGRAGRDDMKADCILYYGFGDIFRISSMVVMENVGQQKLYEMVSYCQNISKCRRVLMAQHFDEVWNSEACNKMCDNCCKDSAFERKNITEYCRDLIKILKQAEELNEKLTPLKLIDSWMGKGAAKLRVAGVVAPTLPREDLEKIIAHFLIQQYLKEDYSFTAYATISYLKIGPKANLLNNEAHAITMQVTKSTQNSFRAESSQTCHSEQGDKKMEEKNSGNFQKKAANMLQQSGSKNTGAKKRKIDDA
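RECQ1T1 50 nM; forked duplex (20 bp + 30-nt ss tails) 200 nM, ATP 2 mM final; pH 8.0, 2 mM MgCl2, 2.5 ug/ml poly(dI-dC); 15 min compound preincubation; discontinuous kinetic read over 2 h at RT.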
* marks the source's active call; other numbers are inactive results; i = inactive; u = inconclusive; x = no result given; ! = not confirmed by another sample; [ ] = remark or other dose. Hits are enriched below; roughly 0.74% of the tested compounds scored in any of these assays. Calls follow the shape of the dose curve; as a rule, active = well fitted curve in the direction sought with a large enough effect; inconclusive = small, poorly fitted or top-dose-only effect, or another doubt; inactive = no such curve, though single readings can be large; an effect the other way counts as inactive or inconclusive. Unless noted, % is scaled to controls: 0 for no effect and ±100 for the full control effect; potency is read from the fitted curve at half-maximal effect.

SMILES	FEN1 inh	Tb PGK inh	BLM inh	APE1 inh	RECQ1 inh
Cc1ccc(NC(=O)CCN2CCC(Cc3ccccc3)CC2)cc1	18.2%	4.6%	-11.3%	6.3%	x
COc1ccc2c([N+](=O)[O-])c(N3CCCC3)[nH]c2c1	-3.0%	-5.8%	-9.5%	33.8%	x
CC1=NN(c2ccc(C)cc2)C(=O)/C1=C/c1ccc(-c2cc([N+](=O)[O-])ccc2O)o1	-18.5%	-2.5%	-21.3%	-21.9%	x
O=C(O)c1ccc2c(c1)C1C=CCC1C(c1cc3c(cc1Br)OCO3)N2 (stereo not given)	-11.7%	i	-3.8%	-4.1%	-2.9%
O=[N+]([O-])c1cc(CN2CCCC2)c2cccnc2c1O	39.8µM*	-2.3%	u	3.55µM*	u
O=C(C[n+]1csc2ccccc21)c1ccc(O)c(O)c1	50.1µM*	x	x	x	x
Cc1ccc(NC(=O)c2ccncc2)cc1S(=O)(=O)N(C)C	-0.4%	-9.6%	3.4%	3.1%	-8.0%
Cc1ccc(N=Nc2ccc3ccccc3c2O)cc1	6.4%	u	-16.6%	21.2%	x
CCN1C(C(=O)c2ccccc2)=C(OC(=O)COc2ccc(OC)cc2)c2ccccc2S1(=O)=O	-3.7%	-4.9%	-5.6%	x	x
COc1cccc2cc(C(=O)C3=C(O)C(=O)N(CCN4CCOCC4)C3c3ccc(C(C)(C)C)cc3)oc12 (stereo not given)	-8.8%	-1.3%	-12.5%	-19.0%	x
Cc1ccccc1NC(=S)NC(=O)/C=C/c1ccco1	79.4µM*	-11.8%	-8.9%	-1.7%	x
Cc1nn(CCc2n[nH]c(=S)n2-c2ccc(F)c(Cl)c2)c(C)c1[N+](=O)[O-]	-6.7%	-1.7%	0.7%	2.3%	-2.7%
CC(=O)N1CCC(N(Cc2ccco2)C(=O)Nc2cccc(C)c2)CC1	-5.5%	-6.4%	-0.5%	x	x
C(=C/c1nccc2c1[nH]c1ccccc12)/c1ccc2c(c1)OCO2	44.7µM*	i	-8.3%	5.5%	u
COc1ccc(-n2cc3c(-c4cccc(Br)c4)nnc(C)c3n2)cc1	79.4µM*	0.2%	3.4%	3.4%	u
O=C1/C(=C/c2ccccc2)SC(=S)N1CCCC(=O)N1CCCCC1CCO (stereo not given)	-23.9%	-4.9%	-2.0%	-5.4%	x
CCCC[n+]1c(/C=C/c2ccc(N(C)C)cc2)sc2ccccc21	50.1µM*	x	x	x	x
O=C1c2c(O)cc(O)cc2O[C@H](c2ccc(O)c(O)c2)[C@@H]1O	x	x	-8.4%	u	17.8µM*
N#Cc1ccc(-c2ccc(Cl)cc2)nc1SCC(=O)c1cccc(Cl)c1	-3.7%	0.4%	-9.1%	-2.2%	i
Cc1cc(CCC(=O)O)c(C)cc1CCC(=O)O	0.2%	i	0.8%	1.4%	-0.6%
Cc1ccc2oc(-c3cc(NC(=O)c4ccco4)ccc3Cl)nc2c1	79.4µM*	-1.5%	-0.6%	x	x
COc1cccc(-c2nc(C(=O)NCC3CCCO3)cc3c2[nH]c2ccccc23)c1 (stereo not given)	-1.1%	-1.9%	-3.1%	28.7%	x
Cc1ccc(NC(=O)CN2C(=O)S/C(=C/c3ccc(-c4cccc(C(=O)O)c4)o3)C2=O)cc1	20µM*	10µM*	-23.6%	u	i
COc1ccc(CCNC(=O)COC(=O)c2ccc(OC)cc2OC)cc1	2.1%	-8.3%	x	-12.0%	x
CCOc1ccc2nc(N3C(=O)/C(=C/c4ccc(Cl)cc4)NC3=S)sc2c1	1.9%	-12.0%	28.2µM*	2.4%	-11.2%
SMILES	FEN1 inh	Tb PGK inh	BLM inh	APE1 inh	RECQ1 inh
COc1ccc(N(C)S(=O)(=O)c2ccc3c(c2)CCN3C(=O)CCC(=O)O)cc1	2.2%	i	0.5%	x	x
CCOC(=O)c1ccc(CNC(=O)C2CCCCC2C(=O)OCC(F)(F)F)o1 (stereo not given)	2.3%	-12.5%	1.1%	2.6%	-4.5%
CC(=O)c1ccc2c(c1)C1C=CCC1C(C(=O)O)N2 (stereo not given)	12.6µM*	14.1µM*	-8.2%	u	i
O=C(O)c1cc(O)c2c(c1)[C@@H]([C@H]1c3cc(C(=O)O)cc(O)c3C(=O)c3c(O[C@@H]4O[C@H](CO)[C@@H](O)[C@H](O)[C@H]4O)cccc31)c1cccc(O[C@@H]3O[C@H](CO)[C@@H](O)[C@H](O)[C@H]3O)c1C2=O	3.16µM*	3.16µM*	x	0.067µM*	x
CN1/C(=C/c2cccc[n+]2CCO)Sc2ccccc21	-1.4%	-1.1%	-2.4%	5.5%	x
COc1ccc(CN2CCC(C(=O)N3CCN(c4ccccc4F)CC3)CC2)cc1OC	1.0%	-5.0%	6.9%	-2.5%	-4.2%
Cc1nnc(Sc2cc(NCCCO)c([N+](=O)[O-])c3nonc23)s1	44.7µM*	-5.4%	-14.6%	-3.9%	-4.2%
COc1ccc(/C=C/c2ccc3ccccc3[n+]2C)c(OC)c1OC	-26.9%	x	x	x	x
CCCCCCN(C(=O)CCCCCN1C(=O)NC(c2ccc(C3CCCCC3)cc2)C(C(=O)OCc2ccccc2)=C1C)C(C(=O)NCCCC)c1ccc(OCC(=O)OC)c(C(=O)OC)c1 (stereo not given)	x	x	-8.6%	0.447µM*!	-12.0%
CC(C)C[C@@H](CC(=O)N[C@H](CC(=O)N[C@@H]1CCCC[C@H]1C(=O)N[C@H](CC(=O)N[C@@H](CCC(=O)O)CC(=O)O)Cc1c[nH]c2ccccc12)C(C)C)NC(=O)[C@@H]1CCCC[C@H]1N	x	x	7.08µM*	-3.9%	-7.5%
C=CCn1c(NS(=O)(=O)c2ccccc2)c(S(=O)(=O)c2ccc(C)cc2)c2nc3ccccc3nc21	-11.4%	-5.9%	4.47µM*	5.1%	-6.0%
O=C(NCCS(=O)(=O)N1CCCCCC1)c1ccc(F)cc1	1.1%	i	x	0.7%	x
N=C1S/C(=C\c2ccco2)C(=O)N1c1ccc2c(c1)OCO2	-14.2%	-28.2%	u	u	-14.3%
COC1=CC(=O)C(C2CC(=O)c3c(O)cc(O)cc3O2)=CC1=O (stereo not given)	50.1µM*	-3.6%	x	x	x
CCCCn1c(SCC(N)=O)nc2sc3c(c2c1=O)CCC3	15.5%	-5.4%	-0.3%	-9.5%	x
Cc1ccccc1C(=O)Nc1ccc2c(C#N)c3nc4ccccc4nc3n2c1	u	-10.5%	u	u	31.6µM*
O=C(Nc1ccccc1)c1ccc(-n2nncc2-c2ccccc2)cc1	-13.5%	x	x	x	x
Cc1cc(C)n(Cc2ccc(C(=O)O)cc2)n1	-0.8%	i	-1.6%	1.7%	-6.6%
CCC[C@H]1CN(Cc2ccccc2)C(=O)[C@@H]1CC(=O)NC	x	-6.7%	x	x	x
CCOc1ccc(C(F)(F)F)cc1NC(C)=O	-0.3%	-3.8%	-2.0%	1.7%	-13.4%
O=C(Nc1nc2ccccc2n1CCN1CCCCC1)c1ccco1	10.1%	-3.6%	-2.0%	-0.7%	-14.4%
COc1ccc(Cl)cc1Nc1nnc(-c2ccncc2)s1	-4.6%	-9.8%	-6.4%	8.44µM*	x
Cc1cccc2cc(C#N)c(SCCN3CCCCC3)nc12	50.1µM*	-18.7%	x	x	x
CN(C)CCNc1ccc(Cl)cc1[N+](=O)[O-]	-7.2%	-9.5%	-10.3%	28.3%	-6.0%

Source: PubChem (National Center for Advancing Translational Sciences (NCATS))
